Sampled rows, rich in hits. Any-hit rate of the full collection: about 2.4%.
D2 ag-1 = human D2 receptor agonism in beta-arrestin assay; P14416; DiscoveRx PathHunter D2 beta-arrestin, luminescence, 90 min; 100% = 57 uM dopamine signal; activation, % (no concentration beside the values); hit rate 0.084% among 360,000; in the data active = activation above about 40%; inconclusive = between about 15% and that limit
Target sequence (P14416 whole entry, looked up): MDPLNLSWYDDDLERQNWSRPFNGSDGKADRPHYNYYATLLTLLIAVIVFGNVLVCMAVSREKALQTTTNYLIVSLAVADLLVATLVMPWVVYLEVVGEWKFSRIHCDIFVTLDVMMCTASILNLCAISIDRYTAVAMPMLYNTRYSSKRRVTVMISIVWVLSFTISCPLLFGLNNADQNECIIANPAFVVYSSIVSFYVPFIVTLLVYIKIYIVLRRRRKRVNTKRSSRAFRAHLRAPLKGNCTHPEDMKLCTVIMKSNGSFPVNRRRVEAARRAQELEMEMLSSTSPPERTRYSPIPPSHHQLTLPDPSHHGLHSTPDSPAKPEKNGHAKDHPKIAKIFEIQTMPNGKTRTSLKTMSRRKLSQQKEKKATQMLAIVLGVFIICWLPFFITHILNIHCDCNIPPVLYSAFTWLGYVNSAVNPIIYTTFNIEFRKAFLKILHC
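DiscoveRx PathHunter D2 beta-arrestin cells (2,100/well) attached overnight, then compound-stimulated 90 min at 37 C in HBSS/10 mM HEPES/0.1% Tween-20 buffer; beta-galactosidase complementation read by luminescence after 1 h at ambient temperature. Dopamine 57 uM final (EC100) as control.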
D2 PAM-1 = human D2 receptor positive allosteric modulation | potentiation, % (concentration not given with the values) | DiscoveRx D2 beta-arrestin cells, luminescence, 90 min; 100% = 57 uM dopamine signal | hit rate 0.23% among 360,000 | P14416 | AID 624464; in the data active = potentiation above about 50%; inconclusive = mostly about 30% to 49%
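PathHunter D2 cells, attached overnight at 37 deg C, received compound in DMSO plus dopamine at EC20 (50 nM final) for 90 min at 37 deg C. Beta-arrestin recruitment was read as luminescence after 1 h with detection reagent at ambient temperature.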
D2 antag = antagonizes the human D2 dopamine receptor | P14416 | HEK293 TREx D2 cells, calcium flux, dopamine EC80 | inhibition, % at 10 µM | hit rate 2% among 340,000; in the data active = inhibition above about 30%; inactive = below that, where a call was filed
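Calcium mobilization kinetics were recorded at 1 s intervals in tetracycline-induced HEK293 T-REx D2 cells, first for 180 s after compound addition and then 180 s after EC80 dopamine.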
D2 ag-2 = agonists of human D2 dopamine receptor. HEK293 T-REx D2 cells, calcium flux agonist mode. activation, % at 2 µM. P14416. hit rate 0.53% among 340,000;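 active = activation over 3 SD above normal in the single-dose calcium agonist read, cut at about 30% in these data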
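Calcium-flux readout, 1 cycle/sec over 180 s following compound pin transfer, in inducible HEK293 Trex D2 cells (force-coupled); dopamine controls included. Positive calcium responses during this window marked compounds as potential agonists.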
D2 PAM-2 = D2 dopamine receptor (human) potentiation. P14416. HEK293 T-REx D2, calcium flux, EC20 dopamine potentiation. potentiation, % at 10 µM. hit rate 0.34% among 340,000. AID 485347;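 active = potentiation over 3 SD above the plate norm, cut at about 30% in these data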
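Cells plated with tetracycline inducer and held overnight at 30 C; calcium dye loaded 30–90 min at room temperature; baseline taken, compound added and read 180 s; EC20 dopamine then added and read 180 s.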
D3 arrestin ag = D3 receptor agonism confirmed, beta-arrestin readout. Potency, µM (series often up to 76.9 µM), actives largely listed as activators. AID 720506. hit rate 4% among 2,300. shares compounds with D2 ag-2. DiscoveRx D3 beta-arrestin cells, luminescence, 90 min; also: nearly all actives have a fitted effect of over 70% in size
D2 ag-3 = D2 receptor agonism, beta-arrestin counterscreen; AID 720507; Potency, µM (doses to about 76.9 µM), usual class: activators; hit rate 5.9% among 2,300; DiscoveRx PathHunter D2 beta-arrestin, luminescence, 90 min; response scale: percent relative to full dopamine signal; shares compounds with D2 ag-2; also: nearly all actives have a fitted effect of over 70% in size
Of the large screens only hits and unclear results are named; the others gave an inactive call (follow-up assays come after a bar, where shown). Unless noted, calls follow the shape of the dose curve; as a rule, active = well fitted activation curve with a large enough effect; inconclusive = small, poorly fitted or top-dose-only effect; inactive = flat fitted curve, though single readings scatter.

S=C(Nc1ccc(Oc2ccccc2)cc1)N(CCCN1CCOCC1)Cc1ccccn1	none
O=C(C1CCCN1C(=O)c1cccs1)N1CCN(Cc2ccc3c(c2)OCO3)CC1 (configuration not stated)	D2 antag 37, D2 ag-2 63 | D3 arrestin ag inactive | D2 ag-3 inactive
CC1(C(=O)Nc2ccc3c(c2)OCCO3)CCN1C(=O)C1(c2ccc(Cl)cc2)CC1 (configuration not stated)	none (no result: D2 antag, D2 ag-2, D2 PAM-2)
Cc1cccc(C(=O)Nc2ccc(C(=O)OCc3cc(=O)n4c(C)csc4n3)cc2)c1	none (no result: D2 ag-1, D2 PAM-1, D2 antag)
O=C(c1cccs1)N1CCN(CCCc2ccccc2)CC1	D2 antag 59, D2 ag-2 36 | D3 arrestin ag inactive | D2 ag-3 inactive
Cc1sc(-c2cc3ccccc3oc2=O)nc1-c1ccc(Cl)cc1	none (no result: D2 ag-1, D2 PAM-1, D2 antag)
CC1CC(C)CN(CCOc2cccc(Cl)c2Cl)C1 (configuration not stated)	D2 ag-1 41.4, D2 antag 86.4, D2 ag-2 87.9 | D3 arrestin ag inconclusive | D2 ag-3 inconclusive
CC(OC(=O)Cn1cnc2ccccc2c1=O)C(=O)NCc1ccccc1 (configuration not stated)	D2 ag-2 49 | D3 arrestin ag inactive | D2 ag-3 inactive
C=C(C)COc1ccc(C2NC(=O)c3ccccc3O2)cc1OCC (configuration not stated)	none
Cc1ccc(S(=O)(=O)NCCC(=O)Nc2ccc(C)cc2C(=O)c2ccccc2)cc1	none | D3 arrestin ag inactive | D2 ag-3 inactive
COc1ccc(NC(=O)CSC2=C(C#N)C(c3ccco3)C3=C(CCCC3=O)N2)c(OC)c1 (configuration not stated)	none
CN(C)CCNC(=O)C12CC3(C)CC(C)(CC(C)(C3)C1)C2	none | D3 arrestin ag inactive | D2 ag-3 inactive
O=CNc1ccccc1	none | D3 arrestin ag inactive | D2 ag-3 inactive
COc1cccc(NC(=O)/C=C/c2ccccc2[N+](=O)[O-])c1	none
COc1cccc(S(=O)(=O)N(C)C[C@H]2OCc3cn(nn3)CCCC(=O)N([C@@H](C)CO)C[C@@H]2C)c1	none (no result: D2 antag, D2 ag-2, D2 PAM-2)
O=S(=O)(Nc1ccc2nc(-c3ccc(F)cc3)oc2c1)c1ccccc1	none (no result: D2 ag-1, D2 PAM-1, D2 antag)
Cc1ccc(S(=O)(=O)CCC(=O)Nc2cccc(S(=O)(=O)N3CCCCCC3)c2)cc1	none | D3 arrestin ag inactive | D2 ag-3 inactive
COc1ccc(CN(CCCn2cnc3c(OC)ncnc32)CCCn2cnc3c(OC)ncnc32)cc1	none (no result: D2 antag, D2 ag-2, D2 PAM-2)
COc1ccc(S(=O)(=O)NC(C)CCc2ccccc2)cc1 (configuration not stated)	none
Cc1ccc(NC(=O)CSc2nnc3ccc4ccccc4n23)cc1	none (no result: D2 ag-1, D2 PAM-1, D2 antag)
CCN1CCc2c(sc(NC(=S)NC(=O)c3ccc(Cl)cc3)c2C(N)=O)C1	D2 ag-2 43.6 | D3 arrestin ag inactive | D2 ag-3 inactive
CC(=O)c1ccc(N2CCN(C(=O)C3CCCN(S(=O)(=O)c4cnc[nH]4)C3)CC2)cc1 (configuration not stated)	D2 antag 32 | D3 arrestin ag inactive | D2 ag-3 inactive
CCC(=O)Nc1nc2c(OC)ccc(OC)c2s1	none
O=c1[nH]cc(NCCc2ccccc2)c(=O)[nH]1	D2 ag-2 38 | D3 arrestin ag inactive | D2 ag-3 inactive
c1ccc(CNc2nc3ccccc3n3cnnc23)nc1	none
CC(=O)Nc1ccc(S(=O)(=O)NCCC(=O)NCCOc2ccccc2)cc1	none | D3 arrestin ag inactive | D2 ag-3 inactive
COc1ccc(CC(=O)Nc2nncs2)cc1OC	none
COc1ccccc1NS(=O)(=O)c1cc([N+](=O)[O-])ccc1N/N=C/c1c(C)[nH]c2ccccc12	none | D3 arrestin ag inactive | D2 ag-3 inactive
CCOC(=O)Cc1csc(NC(=O)CN2CCN(c3ccccc3)CC2)n1	none | D3 arrestin ag inactive | D2 ag-3 inactive
CC(Oc1ccc(Br)cc1)C(=O)NNC(=O)CCN1CCN(c2ccccc2)CC1 (configuration not stated)	D2 antag 61, D2 ag-2 38 | D3 arrestin ag inactive | D2 ag-3 inconclusive
Cc1cccc(Cc2c(C)nc3nc(SCC(=O)NCc4ccccc4)nn3c2C)c1	none (no result: D2 ag-1, D2 PAM-1, D2 antag)
O=C(c1ccco1)N1CCN(CCCCOc2cccc3ccccc23)CC1	D2 ag-1 inconclusive, D2 antag 84, D2 ag-2 76 | D3 arrestin ag inconclusive | D2 ag-3 inconclusive
CCc1cccc(CC)c1NC(=S)NCCc1ccc(O)c(O)c1	D2 ag-2 36.4 | D3 arrestin ag 39.8µM | D2 ag-3 inconclusive
O=C(c1cc(-c2cccnc2)nc2ccccc12)N1CCN(S(=O)(=O)c2ccc(Cl)s2)CC1	none (no result: D2 antag, D2 ag-2, D2 PAM-2)
Cc1cc(OCC(O)CN2CCN(c3ccccn3)CC2)cc(C)c1Cl (configuration not stated)	D2 ag-1 inconclusive, D2 antag 43, D2 ag-2 46 | D3 arrestin ag 6.3µM | D2 ag-3 inconclusive
CCCN1C=CC(=CC=C(C#N)C#N)C=C1	none
Cn1c(=NC(=O)COc2ccccc2)sc2cccc(F)c21	none | D3 arrestin ag inactive | D2 ag-3 inactive
COc1cccc(CN2CCC(C(=O)N3CCN(c4ccccc4F)CC3)CC2)c1	none | D3 arrestin ag inactive | D2 ag-3 inactive
O=C(CCN1CCN(CCO)CC1)Nc1ccc(OCc2ccccc2)cc1	none
COc1ccc(CN2CCN(c3ncccn3)CC2)c(C)c1C	D2 ag-1 47, D2 antag 93, D2 ag-2 88 | D3 arrestin ag inconclusive | D2 ag-3 2.2µM
CN1CCCC(CN2c3ccccc3Sc3ccccc32)C1 (configuration not stated)	none (no result: D2 antag, D2 ag-2, D2 PAM-2)
CCCCc1nc2ccccc2n2c(-c3ccc(C)cc3)c3c(=O)n(C)c(=O)n(C)c3c12	none (no result: D2 ag-1, D2 PAM-1, D2 antag)
C[C@H](NC(=O)c1ncn2c1C(=O)NC[C@H]2C)C(=O)OC(C)(C)C	none (no result: D2 PAM-1, D2 antag, D2 ag-2, D2 PAM-2)
COc1cccc(CC(=O)OCC(=O)NC(C)c2ccc(F)cc2)c1 (configuration not stated)	none | D3 arrestin ag inactive | D2 ag-3 inactive
COc1ccc(CCC(=O)N2CCN(S(=O)(=O)c3cccc(Cl)c3)CC2)cc1	none
CNC(=S)N(CCc1c(C)[nH]c2ccc(OC)cc12)Cc1cccnc1	none | D3 arrestin ag inactive | D2 ag-3 inactive
OCCC1CN(CCCc2ccccc2)CCN1Cc1ccc(F)cc1 (configuration not stated)	none
